# Laboratory results as given in PubChem BioAssay (NCI).
# The panel holds about 83,000 compounds, 20% with a hit somewhere; the sample as a whole holds those more often.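 Testing used 96-well plates and a 48-hour single-concentration exposure. Example: -40 means 40% of the starting cells died.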 Unmarked numbers belong to inactive results. The source made the active and inactive calls. How the source made its calls: active means growth percent below 10; inactive means the rest.
# Experiments:
# Assay in all cases: NCI-60 one-dose screen, 48 h (100 = growth as untreated, 0 = no growth, -100 = all killed)
# Conditions in all cases: 10 µM unless noted
# [1] = test system: NCI-H23 lung
# [2] = test system: NCI-H226 lung
# [3] = test system: NCI-H322M lung
# [4] = test system: HOP-62 NSCLC
# [5] = test system: NCI-H460 lung
# [6] = test system: HOP-92 NSCLC
# [7] = test system: NCI-H522 lung
# [8] = test system: A549/ATCC NSCLC
# [9] = test system: 786-0 renal
# [10] = test system: COLO 205 colon
# [11] = test system: DU-145 prostate
# [12] = test system: K-562 leukemia
# [13] = test system: MALME-3M melanoma
# [14] = test system: MDA-MB-231 breast
# [15] = test system: RXF 393 renal
# [16] = test system: SF-268 CNS
# [17] = test system: SF-295 CNS
# [18] = test system: SF-539 CNS
# [19] = test system: UACC-257 melanoma
# [20] = test system: M14 melanoma
Structure (SMILES),growth [1],growth [2],growth [3],growth [4],growth [5],growth [6],growth [7],growth [8],growth [9],growth [10],growth [11],growth [12],growth [13],growth [14],growth [15],growth [16],growth [17],growth [18],growth [19],growth [20]
Cn1cc(CC2CC(=O)N(c3ccccc3)C2=O)sc1=NC(=O)c1ccccc1 (stereo not given),95.8%,97.5%,92.5%,92.9%,106%,85.1%,92.8%,101%,94.4%,111%,103%,104%,89.9%,111%,92.2%,96.2%,102%,99.8%,98%,90.9%
CN1CCC(=C(c2ccccc2)c2ccccc2)C(c2ccccc2)C1 (stereo not given),88.1%,96.3%,96.7%,101%,103%,82.8%,85.2%,90.8%,95.1%,83%,104%,106%,104%,94.8%,88%,97.8%,99.3%,101%,105%,112%
Cc1ccc(S(=O)(=O)Nn2c3c(cc(-c4nc5ccccc5s4)c2=O)CCCCCC3)cc1,94.8%,76.6%,100%,94.9%,104%,85.4%,89.1%,101%,101%,119%,105%,98.4%,88.3%,93.2%,101%,96%,97.2%,100%,97.3%,99%
CNC(=O)c1cc(Cn2nc(C)c(NC(=O)Nc3ccc(Cl)c(C(F)(F)F)c3)c2C)ccn1,97.8%,96.6%,94.5%,93.4%,100%,106%,71.5%,70%,100%,99.9%,101%,112%,98.5%,91.8%,102%,98%,95.5%,94%,79%,97.5%
CCOC(=O)C1=C(C)NC(SCc2cc(=O)oc3ccc(F)cc23)=N[C@@H]1c1cccc2ccccc12,94.3%,103%,102%,90.8%,105%,86.7%,84.8%,98.9%,93.4%,108%,98.5%,79.7%,112%,77.7%,117%,94.3%,97.9%,114%,109%,102%
CCCCOc1ccc(/C(C)=N/Nc2cc(C)nc3ccc(Br)cc23)cc1,90.7%,89.6%,103%,88.7%,14.2%,78.4%,96.9%,92.5%,95.1%,26.5%,96.3%,15.7%,145%,81.3%,94.3%,96.3%,76.2%,98.7%,114%,104%
COc1cc2nc(-c3ccc(Cl)cc3)cc(OCCCN3CCCCC3)c2cc1OC,64.7%,-9.93% (active),63.1%,54.7%,25.6%,34.2%,34%,36%,72.5%,16.1%,40.9%,14.3%,46.1%,27.4%,39.1%,57.5%,-51.3% (active),49.5%,-0.848% (active),-28.2% (active)
COC(=O)/C=C1\S/C(=N\NC(=O)c2cc3ccc2/C=C\c2ccc(cc2)/C=C\3)N(Cc2ccccc2)C1=O,77.4%,64.8%,93.3%,77.2%,93.7%,75.5%,15.9%,77%,49.6%,72.7%,83.2%,18.9%,88.4%,56.8%,15.6%,85%,89.4%,43.3%,81%,63.4%
C=C1C(=O)O[C@H]2[C@H]1CC/C(COC(=O)NCc1c[nH]c3ccc(Br)cc13)=C\CC[C@@]1(C)O[C@@H]21,29.4%,4.62% (active),74%,58.5%,24.1%,-46.3% (active),-89.9% (active),49.1%,-47.7% (active),-78.2% (active),-88.6% (active),0.98% (active),-45.4% (active),-52.7% (active),-87.7% (active),3.85% (active),60.9%,-36.9% (active),-39.6% (active),-40.8% (active)
Nc1nc(Nc2ccccc2SSc2ccccc2Nc2nc(N)nc(-c3cccs3)n2)nc(-c2ccsc2)n1,59.5%,85.2%,90.6%,-41.2% (active),55.9%,104%,85.3%,18.4%,93.6%,97.8%,95.1%,80.9%,106%,75.8%,109%,79.6%,-53.4% (active),105%,101%,96.5%
Cc1cc(C(=O)/C=C/c2ccc[nH]2)ccc1-n1ccc(C(F)(F)F)n1,89.5%,89.8%,97.5%,106%,98.9%,104%,-9.61% (active),84.9%,48.7%,115%,96%,53.3%,94.7%,30.6%,21.2%,49.1%,85%,13.5%,97.4%,90.5%
CCCCCCNC(=O)Nc1ccc2cc3ccc(NC(=O)NCCCCCC)cc3nc2c1,-39% (active),79.5%,22.8%,18.1%,-11.9% (active),68.9%,-67.1% (active),23.7%,27.5%,17.5%,21.7%,-29.6% (active),-35.7% (active),-23.6% (active),-47.7% (active),-62.8% (active),-47.5% (active),-77.1% (active),72.6%,28.5%
CCN(CC)c1ccc(/C=N/NC(=O)CSc2nc3ccccc3c(=O)n2Cc2ccc(S(N)(=O)=O)cc2)c(O)c1,39.6%,31.1%,27.1%,21.2%,6.78% (active),58.4%,-26.1% (active),29%,32.6%,-2.18% (active),37.8%,6.12% (active),31.3%,25.3%,42.6%,18.6%,20.3%,27.9%,13%,4.26% (active)
COc1cccc(C(=O)NNc2nc(Cl)nc(N3CCN(C(c4ccccc4)c4ccccc4)CC3)n2)c1,45.3%,94.9%,88.9%,92.8%,102%,77%,-13.6% (active),101%,82%,76.6%,101%,-34.7% (active),84.1%,59%,78.4%,99.3%,96.3%,90.8%,88.4%,45.4%
